Source: PubChem BioAssay (NCI)
The panel holds about 83,000 compounds, 20% with a hit somewhere; the sample as a whole holds those more often.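 Step 1: grow cells in 96-well plates. Step 2: add test compound at a single concentration. Step 3: incubate 48 h. Step 4: record percent growth.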 A number with no mark means an inactive call. The source made the active and inactive calls. How the source made its calls: active means growth percent below 10; inactive means the rest.

Legend:
Experiment in all cases: NCI-60 one-dose screen, 48 h (100 = growth as untreated, 0 = no growth, -100 = all killed)
Settings in all cases: 10 µM unless noted
RPMI-8226 leukemia = tested on: RPMI-8226 leukemia
OVCAR-8 ovarian = tested on: OVCAR-8 ovarian
OVCAR-5 ovarian = tested on: OVCAR-5 ovarian
OVCAR-4 ovarian = tested on: OVCAR-4 ovarian
SK-OV-3 ovarian = tested on: SK-OV-3 ovarian
IGROV1 ovarian = tested on: IGROV1 ovarian
OVCAR-3 ovarian = tested on: OVCAR-3 ovarian
HS 578T breast = tested on: HS 578T breast
NCI/ADR-RES ovarian = tested on: NCI/ADR-RES ovarian
SR leukemia = tested on: SR leukemia

Compound | growth (RPMI-8226 leukemia) | growth (OVCAR-8 ovarian) | growth (OVCAR-5 ovarian) | growth (OVCAR-4 ovarian) | growth (SK-OV-3 ovarian) | growth (IGROV1 ovarian) | growth (OVCAR-3 ovarian) | growth (HS 578T breast) | growth (NCI/ADR-RES ovarian) | growth (SR leukemia)
Cc1ccc(/C=C(/C#N)n2nnc3ncccc32)cc1 | 7.18% (active) | -1.49% (active) | -20.3% (active) | 25.7% | 14.2% | 19.3% | -15% (active) | 0.782% (active) | 2.09% (active) | –
O=C1/C(=C/c2ccc(F)cc2)Cc2ccccc21 | 98% | 101% | 92.6% | 87.7% | 110% | 105% | 110% | 109% | 107% | –
NS(=O)(=O)c1ccc(-n2ncc3c(SCc4ccccc4)ncnc32)cc1 | 91.9% | 96.1% | 99.7% | 104% | 108% | 85.9% | 99.4% | 97.3% | 101% | –
BrC1CC(Br)c2c1c1c(c3c2C(Br)CC3Br)C(Br)CC1Br (stereo not drawn) | 92.9% | 85.2% | 99.2% | 106% | 102% | -20.2% (active) | 150% | 93.6% | 91% | –
COc1cccc(-c2nc(-c3ccc(N)cc3)co2)c1 | 89.5% | 85.8% | 115% | 109% | 118% | -0.817% (active) | 82% | 115% | 92.8% | –
COc1ccc2c(c1)sc1nc(-c3ccc(N(C)C)cc3)cn12 | 33% | 95.2% | 98.8% | 97.8% | 82.6% | 15.8% | 88.5% | 122% | 76.8% | –
O=C1/C=C/[C@@H](O)[C@@H]2C[C@@H](O)C[C@H]2/C=C/CCC[C@H](CO)O1 | 37.4% | 35.4% | 52.8% | 26.2% | 50.7% | 49.9% | -2.9% (active) | 35.5% | 15.9% | –
O=C1Nc2ccc(Cl)cc2[C@@](C#CC2CC2)(C(F)(F)F)O1 | 92.2% | 91.3% | 91.1% | 89.1% | 110% | -10.5% (active) | 101% | 99.2% | 99.1% | –
CC(C)Cn1cnc2c(NCn3nc(-c4cc(Cl)cc(Cl)c4Cl)n(/N=C/c4ccc(Cl)cc4)c3=S)nc3ccccc3c21 | 44.3% | 72.4% | 92.1% | 71.1% | 110% | 4.11% (active) | 98% | 94% | 56.3% | –
CC(=O)O[C@H]1CC[C@@]2(C)C(=CC[C@@H]3[C@@H]2CC[C@]2(C)C(c4cccnc4)=CC[C@@H]32)C1 | – | – | 95.6% | 47.2% | 76.7% | 62.6% | 70.3% | -7.37% (active) | 45.4% | 30.8%
CCCCc1ccc(C(N)=O)nc1 | 88.6% | 107% | 96.2% | 100% | 99.5% | 19.4% | 107% | -48.3% (active) | 106% | –
CCN(CC)c1ccc(/C=C/C(=O)c2cccc(NS(C)(=O)=O)c2)cc1 | – | – | 64.4% | 42.2% | 51.1% | 9.33% (active) | 48.5% | 28.5% | 26.4% | -4.7% (active)
Nc1ccccc1C#Cc1ccccc1C#Cc1ccc(OCCCCCCOc2ccc(C#Cc3ccccc3C#Cc3ccccc3N)cc2)cc1 | 94% | 95.6% | 90.7% | 105% | 92.5% | -7.54% (active) | 109% | 113% | 93% | –
COc1cc(/C=C/C(=O)c2c(C)n([O-])c3ccccc3[n+]2=O)cc(OC)c1OC | 9.32% (active) | 30.6% | 80.6% | 46.9% | 58.3% | -15.8% (active) | 59.2% | 43.2% | 43.4% | –
CSc1nc(-c2ccc(O)cc2O)c2c(=O)[nH]c(Nc3ccc(S(=O)(=O)Nc4nc(C)cc(C)n4)cc3)nc2n1 | – | – | 90% | 108% | 105% | – | 98.1% | 119% | 97.5% | 63.3%
COc1cnc2c(c1)C(=O)c1c-2n(CCCn2ccnc2)c(=O)c2cc(F)ccc12 | -28.2% (active) | 5.92% (active) | -30.4% (active) | -0.273% (active) | -22.5% (active) | 4.03% (active) | -35.5% (active) | 15.5% | -3.87% (active) | –
CC(=O)c1nn(-c2ccccc2)c(=Nc2ccccc2)cc1C | 100% | 96.7% | 90.5% | 96.9% | 108% | 106% | 113% | 114% | 100% | –
FC(F)(F)c1cc(-c2nnc3n2N=C(N2CCCC2)CS3)cc(C(F)(F)F)c1 | 95% | 74.4% | 106% | 102% | 21% | 87% | 53.6% | 46.8% | 80.2% | –
ICCC(c1ccccc1)(c1ccccc1)c1ccccc1 | – | – | 82.6% | 50.8% | 74.6% | 61.7% | 58.1% | 48.3% | 74.6% | -28.7% (active)
CC(=O)c1ccccc1NC(=O)C(C)(c1ccccc1)c1ccccc1 | 57.3% | 90.2% | 91.3% | 97.9% | 103% | 101% | 103% | 34.3% | 63.8% | –
O=C(Nc1nn2c(-c3cc(C(F)(F)F)cc(C(F)(F)F)c3)nnc2s1)C1CCCC1 | 20.5% | 12% | 18.6% | 18.8% | 5.54% (active) | 40% | 22.9% | 21.6% | 2.45% (active) | –
C[C@]12CC[C@H](O)CC1=CC[C@@H]1[C@@H]2CC[C@]2(C)C(c3cccnc3)=CC[C@@H]12 | – | – | 92.3% | 49.7% | 87.8% | 43.5% | 56.1% | 13.6% | 49.9% | –
COc1ccc2c(=O)c(OC)c(-c3cc(OC)c(OC)c(OC)c3)oc2c1 | 92.6% | – | 101% | 96.6% | 114% | – | 98.6% | 91.9% | 83.9% | –
Cc1cc(C)c2c(N)c3cccc(C)c3nc2n1 | -35% (active) | – | -22.9% (active) | 2.47% (active) | 2.68% (active) | – | -35.7% (active) | 73.2% | -28.9% (active) | –
COc1ccc(N2CCN(CC(=O)N3CCN(c4nnc(-c5ccccc5)c(-c5ccccc5)n4)CC3)CC2)cc1 | 1.97% (active) | – | 90.3% | 49.8% | 80.7% | – | 49.5% | 54.7% | 49.9% | –
Cc1sc2nc3c4ccccc4c(NCCCN(C)C)nn3c(=O)c2c1C | -56.4% (active) | – | 71% | 65.8% | 65.7% | 23.4% | 59.2% | 71.6% | 66.8% | –
CCOC(=O)Nc1ccc2c3c(cccc13)-c1ccccc1-2 | – | – | 63.6% | 48.5% | 62.7% | 20.9% | -19.8% (active) | – | 7.96% (active) | –
COc1cc(OC)c2c(c1Cl)O[C@]1(C2=O)C(OCc2ccccc2)=CC(=O)C[C@H]1C | -4.76% (active) | – | 17.2% | 39.2% | 10.2% | – | -23.5% (active) | 18.7% | 7.55% (active) | –
